PERK inh: inhibitors of human PERK kinase; Q9NZJ5; CHO PERK-DD fusion, SEAP luminescence translation reporter; inhibition, % at 5.6 µM; 0.17% of 220,000 active;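 active means inhibition above the mean inhibition of all tested compounds plus 3 SD, set separately per screening campaign, cut at about 2.9% in these data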;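 further: PERK kinase domain activated by AP20187 dimerizer at 100 nM; 0% = DMSO with dimerizer and 100% = rapamycin at 8.4 µM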
Target sequence (Q9NZJ5 whole entry, looked up, the tested form may be a part): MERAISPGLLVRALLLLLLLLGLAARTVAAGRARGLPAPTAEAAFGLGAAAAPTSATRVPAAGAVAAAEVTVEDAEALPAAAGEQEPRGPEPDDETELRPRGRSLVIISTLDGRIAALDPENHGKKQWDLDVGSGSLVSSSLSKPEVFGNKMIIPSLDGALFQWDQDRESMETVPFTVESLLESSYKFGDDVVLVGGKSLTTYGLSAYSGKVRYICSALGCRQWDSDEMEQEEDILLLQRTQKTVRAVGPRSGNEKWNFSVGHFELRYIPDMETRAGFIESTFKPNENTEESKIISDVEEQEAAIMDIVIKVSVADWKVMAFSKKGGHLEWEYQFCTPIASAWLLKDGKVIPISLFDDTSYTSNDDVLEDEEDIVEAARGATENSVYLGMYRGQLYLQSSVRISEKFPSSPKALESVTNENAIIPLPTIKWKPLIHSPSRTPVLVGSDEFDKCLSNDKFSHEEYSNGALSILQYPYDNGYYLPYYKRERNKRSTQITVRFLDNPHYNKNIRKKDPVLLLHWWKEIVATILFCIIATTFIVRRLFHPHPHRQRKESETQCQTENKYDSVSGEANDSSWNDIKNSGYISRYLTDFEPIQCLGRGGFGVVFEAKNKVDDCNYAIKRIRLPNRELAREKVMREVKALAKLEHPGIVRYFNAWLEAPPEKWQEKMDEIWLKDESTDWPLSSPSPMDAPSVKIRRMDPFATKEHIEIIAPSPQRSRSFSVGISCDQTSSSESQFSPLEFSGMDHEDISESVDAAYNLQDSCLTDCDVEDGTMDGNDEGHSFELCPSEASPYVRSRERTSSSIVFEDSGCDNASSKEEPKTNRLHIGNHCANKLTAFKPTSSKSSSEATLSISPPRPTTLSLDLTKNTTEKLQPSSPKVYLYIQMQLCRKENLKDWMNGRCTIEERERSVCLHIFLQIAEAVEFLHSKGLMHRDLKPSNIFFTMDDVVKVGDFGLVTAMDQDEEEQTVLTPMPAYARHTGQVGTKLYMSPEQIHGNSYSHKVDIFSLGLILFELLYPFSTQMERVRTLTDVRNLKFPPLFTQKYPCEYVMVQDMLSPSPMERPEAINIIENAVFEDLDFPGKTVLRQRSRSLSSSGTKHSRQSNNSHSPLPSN
Autophagy mod: modulators of autophagy; MEF GFP-LC3 puncta imaging; test concentration mostly 10 µM; calls only at 10 µM (by protocol); 0.98% of 190,000 active;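 active means percentage of spot-positive cells more than 3 SD above its plate mean, without a fluorescence outlier flag or 80% toxicity; inconclusive means no clear call, values can overlap the other calls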;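 further: spot-positive cell cutoff set from DMSO-treated cells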
INS promoter inh: TRM-6 insulin promoter activity inhibition; TRM-6 cells (human fetal islet line), insulin promoter-eGFP reporter, imaging; reporter expression induced with tamoxifen; inhibition, % at 2 µM; 0.9% of 130,000 active; AID 1273;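 active means inhibition above the mean plus 3 SD, with well images judged a real hit on visual review, cut at about 60% in these data, passing the limit was not always enough; inconclusive means inhibition over the cutoff but images rejected on review; inactive means inhibition not above the cutoff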
eIF4E 4G PPI: blocks eIF4E binding to eIF4G. P63073+Q04637. TR-FRET eIF4E-eIF4GI(517-606) binding, 2 h. inhibition, % at 21.7 µM. 0.37% of 220,000 active. AID 782;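 active means inhibition above about 30%, limit read from the data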;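 further: 0% = full FRET control wells and 100% = background wells lacking eIF4GI fragment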
Ins promoter up: MIN6 insulin promoter up-regulation; 0.3% of 190,000 active; z-score at 5 µM; MIN6 insulin promoter-GFP reporter, high-content imaging; active compounds read high; AID 1625;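 active means z-score above 3 at 5 µM with at least 500 cells counted in the well; inconclusive means wells under 500 cells, flagged as cytotoxic or low count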
* = called active by the depositor; i = inactive; ? = inconclusive; / = no result shown; + = active, no number. A selection: hits, their analogues and other compounds. The true share with any hit is near 2%.

SMILES	PERK inh	Autophagy mod	INS promoter inh	eIF4E 4G PPI	Ins promoter up
CC(=O)Nc1ccc(NC2=C/C(=N/S(=O)(=O)c3cccs3)c3ccccc3C2=O)cc1	0	+	-55	-4	?
Cc1ccc(NC(=O)CCl)c(C)c1	0	i	/	3	3.5*
CCN(CC)c1ccc(/C=N\N2CCN(Cc3ccc(C)cc3)CC2)cc1	1	i	/	8	0.75
CCNc1nc(NC(C)C)nc(ON=C(C)C)n1	0	i	11	3	1.3
Cc1ccc(S(=O)(=O)NCCC(=O)OCC(=O)Nc2cccc(S(=O)(=O)NC3=NCCCCC3)c2)cc1	1	i	-64	3	-0.04
Cc1cc(C)c(C(=O)CN2C(=O)NC3(CCCCCC3)C2=O)cc1C	-1	+	/	2	-0.86
O=C(/C=C/c1cn(CC(O)CN2CCCCC2)c2ccccc12)c1ccccc1 (centres undefined)	0	/	/	9	0.77
O=C1NN(c2cccc(Br)c2)C(=O)/C1=C/c1ccc(-c2cc([N+](=O)[O-])ccc2O)o1	2	/	/	34*	-0.25
CCOc1ccc(NC(=O)COC(=O)C23CC4CC(CC(C4)C2)C3)c([N+](=O)[O-])c1	1	i	12	-4	0.03
COc1ccc(OC)c(Nc2nc(=O)c3cccnc3s2)c1	0	i	29	32*	-0.07
CC(=O)NCCn1c(SCc2ccc(C)cc2C)nc2ccccc2c1=O	-2	i	/	3	-0.97
C/C(=N\NC(=O)c1cc(-c2cccs2)nc2ccccc12)c1ccccn1	0	+	/	3	-6.2
CCOc1ccc(NC2=NCC(=O)N2Cc2cccs2)cc1	1	i	9	-3	4.8*
Cc1c(Cc2ccccc2)sc(NC(=O)/C=C/c2cccc3ccccc23)c1C(N)=O	1	+	/	-2	-0.39
COc1ccc(-c2nnc(SCC(=O)Nc3sc4c(c3C#N)CCCC4)n2-c2ccccc2)cc1	0	+	-231	5	0.16
Cc1cc(NC(=O)COc2ccc(N(C)S(=O)(=O)c3ccccc3)cc2)no1	0	i	79*	6	0.75
Oc1ccc(CN2CCc3ccccc3C2)c2cccnc12	-1	i	14	7	-6.1
COC(=O)c1nn(-c2ccccc2)c(Cl)c1/C=N/OCc1ccc(C)cc1	1	i	33	3	0.13
CN(C)CCNc1nc2sc3c(c2c(=O)n1-c1ccccc1)CCCCC3	-2	/	/	79*	0.73
CCN(CC)CC(C)OC(=O)c1ccccc1Cl (centres undefined)	-1	+	/	-2	-0.09
CCOC(=O)C1=C(c2ccccc2)NC(SCC(=O)Nc2cccc(C)c2)=C(C#N)C1c1ccco1 (centres undefined)	-1	+	/	-6	-0.26
COc1ccccc1-c1nc(C#N)c(N2CCN(C(c3ccccc3)c3ccccc3)CC2)o1	0	i	73*	2	-0.51
CN(C)/C=N/c1cc(=O)n(C)c(=O)n1Cc1ccccc1	1	i	23	1	0.4
CC(C)c1cc(CNC(=O)CC2C(=O)NCCN2CC2CCCCC2)on1 (centres undefined)	2	i	/	0	0.39
CC(C)N(Cc1ccccc1)C(=O)COC(=O)/C=C/c1cnc2ccccc2n1	0	i	/	4	0.08
SMILES	PERK inh	Autophagy mod	INS promoter inh	eIF4E 4G PPI	Ins promoter up
Cc1ccc(NC(=O)c2ccc(NCC3CCCO3)c([N+](=O)[O-])c2)cc1Cl (centres undefined)	2	i	44	-2	/
O=C(Nc1ccc(Br)cc1)c1ccc(N2C(=O)C3CC=C(Cl)CC3C2=O)cc1 (centres undefined)	-1	i	43	-58	-0.45
O=[N+]([O-])c1cc(Oc2cccnc2)cc([N+](=O)[O-])c1	1	+	57	-2	0.42
CCC(Sc1nc(-c2ccccc2)cc(=O)[nH]1)C(=O)O (centres undefined)	3.0*	i	29	3	-1.2
CCc1ccc(/C=C2/C(=O)N(CC)C(=S)N2C)s1	1	i	69*	-6	0.62
N#C/C(C(N)=O)=C1/SC=C(c2ccccc2)N1c1ccccc1	-1	/	/	2	0.15
O=C(COC(=O)c1cccs1)Nc1cccc(S(=O)(=O)N2CCOCC2)c1	1	i	-18	1	-0.53
CCCCc1nc2sc3c(=O)n(N)cnc3c2c2c1CCC2	3.0*	i	/	-7	-0.17
COc1cccc(OC(=O)c2cc3ccccc3oc2=O)c1	1	i	-65	10	-0.1
O=C1/C(=C/c2c[nH]c3ccccc23)CCC/C1=C\c1c[nH]c2ccccc12	1	i	/	19	4.6*
Cc1cccc(N2CCN(Cc3nc(-c4cccc(Oc5ccccc5)c4)oc3C)CC2)n1	0	+	-9	-5	0.01
C=CCN1C(=O)c2cccc3c(N4CCCCC4)ccc(c23)C1=O	1	i	i	7	/
O=C(NN(C(=O)c1ccccc1)c1ccccc1)c1ccccc1	1	/	/	-3	0.26
COc1ccc(C)cc1NC(=O)CC(NC(C)=O)c1ccccc1 (centres undefined)	-1	i	19	-1	4.5*
CC(=O)Nc1nc(SCC(=O)NCC2CCCO2)[nH]c(=O)c1NC(=O)c1cccs1 (centres undefined)	0	i	/	2	/
CC(NC(=O)C1CC=CCC1C(=O)O)C1CC2CCC1C2 (centres undefined)	0	i	-51	-4	-0.26
CCN(CC)c1ccc(NC(=O)CSc2ccsc2[N+](=O)[O-])c(C)c1	0	i	0	3	0.28
COc1ccc(NC(=S)NNC(=O)CCn2cc([N+](=O)[O-])cn2)cc1	0	i	88*	0	-0.47
CCNC(=O)C1CCCc2c1[nH]c1ccc(Cl)cc21 (centres undefined)	0	i	0	1	/
Cc1cc2sc3ccccc3c(=O)c2c(C)c1O	1	i	/	3	-0.05
CCN(CC)CCCNC(=O)c1cc2c(-c3ccc(Cl)cc3)nn(C)c2s1	-2	+	/	6	0.22
CCN(CC)c1ccc2cc(S(=O)(=O)c3ccc(Cl)cc3)c(=O)oc2c1	0	i	-10	6	7*
COc1ccccc1NC(=S)NC1CC2CCC1C2 (centres undefined)	1	/	/	-8	-0.96
O=C(CCl)Nc1cn(-c2ccccc2)nc1-c1ccc(F)cc1	1	i	/	-1	-0.31
COC(=O)C1=C(C)N(C)C(=O)/C1=C\c1ccco1	0	i	/	-3	0.1
SMILES	PERK inh	Autophagy mod	INS promoter inh	eIF4E 4G PPI	Ins promoter up
Cc1c[nH]c(=O)c([N+](=O)[O-])c1	3.8*	/	/	0	0.2
CCc1ccc(NC(=O)c2cc(C)on2)cc1	1	i	-19	1	1.1
CC(C)c1nnc(NC(=O)c2ccc3c(c2)OCO3)s1	0	i	-63	3	-0.07
Cc1ccc(NC(=O)Cc2ccc(-n3cccc3)cc2)c(C)c1	1	i	8	-5	0.04
C/C(=N\NC(=O)c1cc(C(C)(C)C)[nH]n1)C12CC3CC(CC(C3)C1)C2	0	+	/	-3	/
CCc1cccc2c(SCC(=O)NCC3CCCO3)nc(-c3ccc(F)cc3)nc12 (centres undefined)	0	+	-16	2	-0.12
Cc1cccc(NC(=S)NC(=O)C(c2ccccc2)c2ccccc2)n1	-1	i	72*	/	/
Cc1c(C(=O)Nc2ccc(Cl)cc2)c2ccccn2c1C(=O)c1ccccc1	1	i	/	3	0.31
